# Assay results: PubChem BioAssay AID1626 (SRMLSC, 2009)
# About 2,000 (0.91%) of roughly 220,000 compounds were called active. Another 2% or so got no clear call; they are omitted. No stated cut-off is given here; in the data, inconclusive means inhibition above about 80% without an active follow-up result; inactive means below that; test concentration not stated here. Only a sample is shown. Measured potencies and affinities stand elsewhere.
# Test: M. tuberculosis H37Rv growth inhibitors, H37Rv strain (AID 1626);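 further: bacteria incubated seven days before Alamar blue readout; 0% = bacteria only wells and 100% = bacteria with antibiotic wells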
# Conditions: hits give high values, concentration not given here
row,Compound,inhibition
1,CCOC(=O)c1c(NC(=O)c2nn(CC)cc2Br)c(C#N)cn1-c1ccccc1,-6% (inactive)
2,CCOC(=O)N1CCC(N2CCCC(C(=O)c3cccc(OC)c3)C2)CC1 (stereo not drawn),0.16% (inactive)
3,CC(C)Oc1cccc(C(=O)C2CCCN(Cc3ccon3)C2)c1 (stereo not drawn),5.09% (inactive)
4,Cc1ncc(CN2CCCC(C(=O)c3cccc(OC(C)C)c3)C2)s1 (stereo not drawn),-0.24% (inactive)
5,CCOC(=O)N1CCC(N2CCCC(C(=O)c3cc(C)c(OC)c(C)c3)C2)CC1 (stereo not drawn),-0.88% (inactive)
6,COc1ccc(OC)c(CN2CCCC(C(=O)c3ccccc3SC)C2)c1 (stereo not drawn),5% (inactive)
7,COc1ccc(O)c(CN2CCCC(C(=O)c3ccccc3SC)C2)c1 (stereo not drawn),-3.14% (inactive)
8,CCn1ccnc1CN1CCCC(C(=O)c2cc(C)c(OC)c(C)c2)C1 (stereo not drawn),9.37% (inactive)
9,CCn1ccnc1CN1CCCC(C(=O)c2ccc(OC)cc2OC)C1 (stereo not drawn),-1.43% (inactive)
10,c1ccc(-c2cnc(SCCN3CCOCC3)n2CC2CCCO2)cc1 (stereo not drawn),4.09% (inactive)
11,CCN(CC)C(=O)C(=O)c1cccn1-c1c(Cl)cccc1C#N,-1.07% (inactive)
12,NC(=O)c1cn(-c2ccccc2)nc1-c1cccnc1,-9.42% (inactive)
13,CC1CC(=O)N(CC(=O)NCc2ccco2)c2ccccc2S1 (stereo not drawn),-7.83% (inactive)
14,O=C(CCc1nnc(CCc2c[nH]c3ccccc23)o1)NC1CCC1,-2.04% (inactive)
15,COc1ccc(NC(=O)c2ccccc2[N+](=O)[O-])cc1,-5.35% (inactive)
16,Cc1c(C(=O)NCCCn2ccnc2)oc2ccccc12,3% (inactive)
17,CCc1ccc(/C=N/NC(=O)c2cc(C)on2)s1,4.86% (inactive)
18,CC(C)CCNC(=O)CCSCCC(=O)NCCC(C)C,-5.9% (inactive)
19,COc1ccc(C(=O)C2CCCN(Cc3cccc(C)n3)C2)c(OC)c1 (stereo not drawn),-9.04% (inactive)
20,COc1c(C)cc(C(=O)C2CCCN(Cc3ccccn3)C2)cc1C (stereo not drawn),52.1% (inactive)
21,COc1ccc(C(=O)C2CCCN(Cc3cnc(C)s3)C2)cc1OC (stereo not drawn),-7.69% (inactive)
22,Cc1cccc(CN2CCCC(C(=O)c3ccc4c(c3)OCO4)C2)n1 (stereo not drawn),9.77% (inactive)
23,COc1cccc(C(=O)C2CCCN(Cc3cccc(C)n3)C2)c1 (stereo not drawn),6.54% (inactive)
24,COc1ccc(C(=O)C2CCCN(Cc3cnc(C)s3)C2)c(OC)c1 (stereo not drawn),1.52% (inactive)

row,Compound,inhibition
1,Cc1cccc(-n2ncc3c(Nc4ccc(F)cc4)ncnc32)c1,8.29% (inactive)
2,COc1ccc(N2C(=O)c3ccccc3S2(=O)=O)cc1,-3.28% (inactive)
3,COc1ccc(CN2CN=C(Nc3nc4ccccc4s3)NC2)cc1,-0.93% (inactive)
4,CCNC(=S)N/N=C/c1ccc(OCCOc2ccccc2C)cc1,-4.17% (inactive)
5,COC(=O)c1ccc(CNC(=O)COc2ccccc2Br)o1,5.3% (inactive)
6,CC[n+]1ccccc1/C=C/Nc1ccccc1,-7.49% (inactive)
7,O=C(CSc1nccc(=O)[nH]1)Nc1ccc2c(c1)OCCO2,31.1% (inactive)
8,O=C(CSc1nccc(=O)[nH]1)Nc1ccc(F)c(Cl)c1,-0.08% (inactive)
9,S=c1[nH]nc(-c2ccncc2)n1/N=C/C(Cl)=C\c1ccccc1,6.36% (inactive)
10,COc1cc(CNc2ncn[nH]2)ccc1OCc1cccc(C)c1,5.16% (inactive)
11,COc1ccc(O)c(C(=O)c2cnc3c(c2)CN(C)C(=O)N3)c1,-1.06% (inactive)
12,CC1(C)CC(NC(=O)c2ccccn2)CC(C)(C)N1O,1.26% (inactive)
13,S=C1NCCNC(=S)NCCOCCOCCOCCN1,-1.99% (inactive)
14,CC(C)(C)c1cc(-n2ccnc2)n2ncc(-c3ccc(Cl)cc3)c2n1,6.96% (inactive)
15,Cc1cc(NCCCn2ccnc2)n2ncc(-c3ccccc3)c2n1,18.5% (inactive)
16,Cc1cc(NCCCN2CCOCC2)n2ncc(-c3ccccc3)c2n1,7.39% (inactive)
17,Clc1ccc(-n2ncc3c(NCCCn4ccnc4)ncnc32)cc1,-5.48% (inactive)
18,COC(=O)c1cc(Br)c(=O)n(CCC2=CCCCC2)c1,-7.27% (inactive)
19,O=C(NC(=S)Nc1ccc(CN2CCOCC2)cc1)c1ccco1,-0.41% (inactive)
20,COc1ccc(-c2[nH]ncc2CN2CCC(N3CCSCC3)CC2)c(F)c1,-0.36% (inactive)
21,Cc1ccc(-c2nn(-c3ccccc3)cc2/C=N/NC(=O)c2ccc(Br)o2)cc1,0.66% (inactive)
22,Clc1ccc(Cl)c(OCCCCNCc2ccccc2)c1,11.2% (inactive)
23,Clc1cc(Br)ccc1OCCCNCc1ccccc1,23% (inactive)
24,Cc1ccc(C)c(OCCCC(=O)Nc2ccc(N3CCOCC3)cc2)c1,-9.52% (inactive)
